“And” between values parts separate entries of the source, which are not always exact repeats. Identical values can stand only once. Screen size: about 410,000 compounds; about 7,200 (1.8%) were called active. About 7% were inconclusive and are not listed. Only a selection was taken, and actives are over-represented in it overall. A number with no mark means an inactive call. Calls come from the whole dose curve; as a rule, active = well fitted activation curve with a large enough effect; inconclusive = small, poorly fitted or top-dose-only effect, or another doubt; inactive = no such curve, though single readings can be large or run the other way.
experiment: qHTS of TDP-43 Inhibitors; conditions: TDP-43 expressing yeast growth rescue, BacTiter-Glo, 24 h; series mostly up to 46.1 µM; growth rescue (activation): at the top concentration; note: nearly all actives have a fitted effect of over 50% in size; for growth rescue (activation): % of control where 0% means no effect
In short: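 Growth rescue of TDP-43-toxic yeast measured as ATP luminescence (BacTiter-Glo). Cells grown to mid-log in raffinose, induced in galactose at OD600=0.02, exposed to compound 24 hr at 30 deg C.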
Potency is the fitted concentration of half-maximal effect.

SMILES	Potency	growth rescue (activation)
CCc1c(-c2ccc(F)cc2)ncn1Cc1cccc(-c2ccccc2)c1	15.8 µM (active)	
COc1cccc(NC(=O)c2csnn2)c1		10.3%
CCc1cc2c(NC(Cc3ccccc3)C(=O)O)ncnc2s1 (stereo not given)		6.4%
Cc1ccc(-c2nn(CCC(=O)Nc3ccc(Cl)c(Cl)c3)c(=O)c3ccccc23)cc1		-5.81%
O=C(COc1ccc2ccccc2c1)N1CCN(C(=O)c2cccs2)CC1		11%
Cc1nnc(SCc2cc(=O)c3cc(F)ccc3[nH]2)n1C		13.1%
CCCc1cc(-c2n[nH]c(=S)n2CC)c2ccccc2n1		6.52%
COc1cc(OC)cc(C(=O)NNC(=O)CNC(=O)c2ccc(Br)o2)c1		-3.31%
COc1cccc(-c2nnc(SCC(=O)N3CCC(C)CC3)o2)c1		42.2%
CCOC(=O)c1cccc(NC(=O)CCn2nnc3ccccc32)c1		-14.2%
COc1ccc(-n2cnc3cc(C(=O)NC4CCCC4)ccc32)cc1	28.2 µM (active) and 17.8 µM (active)	
O=C(CO/N=C/c1ccccc1O)NNC(=O)c1ccccc1Cl	3.16 µM (active)	
Cc1ccc(NC(=O)c2cc(S(=O)(=O)NCCC3=CCCCC3)ccc2F)cc1C		2.32%
Cc1cccc(-c2nc(SCc3ccc(Br)cc3)n3[nH]c(=O)cc3n2)c1		8.73%
COc1ccc(NC(=O)N2CCCn3nc(C)cc32)cc1OC		16%
COc1cccc2c1cc1c(=O)n(CC(=O)N3CCN(c4cccc(Cl)c4)CC3)nc(C)n12		7.4%
O=C(COc1ccccc1Cl)Nc1ccc2nc(SCC(=O)N3CCCC3)sc2c1		5.47%
COc1cc(NC(=O)c2cc([N+](=O)[O-])ccc2Br)ccc1NC(=O)c1ccco1	10 µM (active)	
CCc1noc(C)c1C(=O)Nc1nc(-c2ccccc2)cs1	11.2 µM (active)	
COc1cccc2c1CCC(NC(C)=O)C2=O (stereo not given)		13%
Cc1ccc2nc(CN3CCN(S(=O)(=O)c4ccc(C)c(C)c4)CC3)oc2c1		24.1%
Cc1cccc(Nc2cc(C)nc(-n3nc(C)cc3C)n2)c1		20.6%
COc1cccc(NC(=O)Cn2c(=O)cc(C)c3c(C)nn(-c4cccc(F)c4)c32)c1		3.17%
CC(=O)Oc1ccc(N(C(C)=O)S(=O)(=O)c2ccc3ccccc3c2)cc1Br	12.6 µM (active)	
Cc1nn2c(=O)cc(COC(=O)c3cccc(NC(=O)COc4ccccc4Cl)c3)nc2s1		13.4%

SMILES	Potency	growth rescue (activation)
CCOc1ccc(S(=O)(=O)N2CCN(C(=S)NCC3CCCO3)CC2)cc1 (stereo not given)		-4.84%
COc1cccc(C(=O)NC(=O)Nc2ccc(-c3cc(C(F)(F)F)nn3-c3ccccc3)cc2)c1		6.3%
CCC(C(=O)Nc1cccc(Cl)c1C)n1nc(-c2ccc(C)cc2)ccc1=O (stereo not given)		19.3%
O=C(Nc1cccc(F)c1)NC1CCCc2ccccc21 (stereo not given)	12.6 µM (active)	
Clc1cccc(-c2nc(NCC3CCCO3)c3ccccc3n2)c1 (stereo not given)	12.6 µM (active)	
COc1ccccc1N1CCN(S(=O)(=O)CCNC(=O)COc2ccc(F)cc2)CC1		5.6%
CCc1ccc2ncc3c(-c4ccc(C)cc4)nn(CC(=O)NCc4ccccc4)c3c2c1		24.3%
Cc1ccc(NC(=O)Cn2nnc3sc4c(c3c2=O)CCC(C)C4)cc1 (stereo not given)		0%
CC1CCCCN1CC(=O)N1CCCc2c1c(=O)oc1ccc(OCc3ccccc3)cc21 (stereo not given)		-26.7%
CC(=O)C1=C(C)NC(=O)NC1c1ccc2c(c1)OCO2 (stereo not given)		-15%
CCCC(=O)Nc1cc2nn(-c3ccccc3)nc2cc1C		20.7%
Cc1ccc(CN2CC(N3CCC(Cc4ccccc4)CC3)CS2(=O)=O)cc1 (stereo not given)		8.85%
O=C(Cn1cc(SCc2cccc(Cl)c2)c2ccccc21)N1CCCCC1		21.1%
Cc1nc2cc(C(F)(F)F)ccc2n1CCNc1nc(-c2cc(Cl)c(N)c(Cl)c2)cs1	22.4 µM (active)	
O=C(NNC1CC(=O)N(c2cccc(Cl)c2)C1=O)c1cccnc1 (stereo not given)		-2.69%
Cc1cc2nc(C(F)(F)F)cc(-c3cccs3)n2n1		7.65%
O=C(COC(=O)c1cccc(Cl)c1)NC1CCCCCCC1	22.4 µM (active)	
O=C(CSCc1ccc([N+](=O)[O-])cc1)NCCSCc1ccccc1	20 µM (active)	
c1ccc(Nc2n[nH]nc2-c2ccccc2)cc1	12.6 µM (active)	
Cc1cccc(NC(=O)c2ccc(F)c(S(=O)(=O)N(C)C3CCCCC3)c2)c1		20.7%
CC(Cc1cccs1)N(Cc1ccc(Cl)cc1)C(=O)c1ccncc1 (stereo not given)	35.5 µM (active)	
CCc1ccc(NC(=O)c2cc(S(=O)(=O)NC3CCCCCC3)ccc2F)cc1		19.2%
CN(Cc1ccccc1)S(=O)(=O)c1ccc(F)c(C(=O)Nc2cccc(Cl)c2Cl)c1		-4.13%
Cc1c(NC(=O)CCC2CCCCC2)cc(C(=O)N2CCOCC2)cc1[N+](=O)[O-]		-2.9%
Cc1ccccc1-n1nc(SCC(=O)O)sc1=S		7.29%
